Experimental data taken from PubChem BioAssay (Tox21).
Inconclusive results are not listed. Entries that show only a call come without a potency. Unmarked numbers belong to inactive results. The source made the active and inactive calls. Calls follow the shape of the dose curve; as a rule, active = well fitted curve in the direction sought with a large enough effect in the repeat runs; inconclusive = weak or mixed curves; inactive = no such curve, though single readings can be large; an effect the other way counts as inactive or inconclusive.

How the values were obtained:
[1] = qHTS RealTime-Glo MT Cell Viability Assay in HepG2 cells - 40 hour (AID 1224870); settings: RealTime-Glo luminescence; series mostly up to 76.8 µM; also: nearly all actives have a fitted effect of over 50% in size
Outline: (§1)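 HepG2 cells (600/well) mixed with RealTime-Glo MT reagent, settled 5 h at 37 C/5% CO2 before compound addition. Nonlytic NanoLuc luminescence from viable-cell prosubstrate reduction read repeatedly during 40 h treatment at 37 C.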

[2] = A CellTox Green Cytotoxicity Assay to monitor cytotoxicity in HEK293 cells - 40 hour (AID 1224871); settings: CellTox Green fluorescence; series mostly up to 76.8 µM; also: nearly all actives have a fitted effect of over 45% in size; also: potency is read from the fitted curve at half-maximal effect
Outline: (§2)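 Each value comes from one timepoint of a single continuous run in which HEK293 cells with CellTox Green were exposed to compound for up to 40 h at 37 C, dye fluorescence rising with cell death.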

[3] = qHTS RealTime-Glo MT Cell Viability Assay in HEK293 cells - 16 hour (AID 1224872); settings: RealTime-Glo luminescence; series mostly up to 76.8 µM; also: top concentration of the series differs between compounds; nearly all actives have a fitted effect of over 50% in size
Outline: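 Homogeneous bioluminescent viability format in HEK293 cells (600 cells/well). Following 5 h at 37 C/5% CO2, 23 nL compound was pintooled; the signal was measured repeatedly during 40 h incubation.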

[4] = qHTS RealTime-Glo MT Cell Viability Assay in HepG2 cells - 8 hour (AID 1224873); settings: RealTime-Glo luminescence; series mostly up to 76.8 µM; also: nearly all actives have a fitted effect of over 55% in size
Outline: as §1

[5] = qHTS RealTime-Glo MT Cell Viability Assay in HEK293 cells - 40 hour (AID 1224874); settings: RealTime-Glo luminescence; max response: active compounds read low; also: nearly all actives have a fitted effect of over 50% in size
Outline: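 qHTS format; HEK293 cells with NanoLuc/prosubstrate reagent, 37 C/5% CO2 for 5 h pre-dosing; compounds 23 nL in DMSO; luminescence at each time point reflects viable cells.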

[6] = A CellTox Green Cytotoxicity Assay to monitor cytotoxicity in HEK293 cells - 24 hour (AID 1224875); settings: CellTox Green fluorescence; series mostly up to 76.8 µM; also: nearly all actives have a fitted effect of over 45% in size; also: potency is read from the fitted curve at half-maximal effect
Outline: as §2

[7] = A CellTox Green Cytotoxicity Assay to monitor cytotoxicity in HepG2 cells - 16 hour (AID 1224876); settings: CellTox Green fluorescence; series mostly up to 76.8 µM; also: nearly all actives have a fitted effect of over 45% in size; also: potency is read from the fitted curve at half-maximal effect
Outline: (§3)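 Continuous culture of HepG2 cells with a membrane-impermeant DNA dye; rising fluorescence marks dead cells. Compound exposure lasted up to 40 h at 37 C, with reads every 8 h from 0 h.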

[8] = qHTS RealTime-Glo MT Cell Viability Assay in HepG2 cells - 32 hour (AID 1224877); settings: RealTime-Glo luminescence; series mostly up to 76.8 µM; also: nearly all actives have a fitted effect of over 55% in size
Outline: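 Cell number in HepG2 cultures estimated from NanoLuc luminescence generated by metabolic reduction of a prosubstrate by living cells. The homogeneous, nonlytic format allowed repeated reads at 0, 8, 16, 24, 32 and 40 h of compound exposure.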

[9] = A CellTox Green Cytotoxicity Assay to monitor cytotoxicity in HepG2 cells - 24 hour (AID 1224878); settings: CellTox Green fluorescence; series mostly up to 76.8 µM; also: nearly all actives have a fitted effect of over 45% in size; also: potency is read from the fitted curve at half-maximal effect
Outline: as §3

[10] = A CellTox Green Cytotoxicity Assay to monitor cytotoxicity in HepG2 cells - 40 hour (AID 1224879); settings: CellTox Green fluorescence; series mostly up to 76.8 µM; also: nearly all actives have a fitted effect of over 40% in size
Outline: as §3

Row | Structure (SMILES) | Potency [1] | Potency [2] | Potency [3] | outcome [4] | max response [5] | Potency [6] | Potency [7] | Potency [8] | Potency [9] | Potency [10]
1 | COC[C@H](c1ccc(C(F)(F)F)cc1)N1CCN(C2(C)CCN(C(=O)c3c(C)ncnc3C)CC2)C[C@H]1C | inactive | inactive | inactive | inactive | -19.9% | inactive | inactive | inactive | inactive | 
2 | Cc1ccccc1C(=O)O | inactive | inactive | inactive | inactive | -0.805% | inactive | inactive | inactive |  | 
3 | C1C2OC2C2C1C1CC2C2OC12 (stereo unspecified) | inactive | inactive | inactive | inactive | 2.43% | inactive | inactive | inactive | inactive | 
4 | C=CCSCC1Nc2cc(Cl)c(S(N)(=O)=O)cc2S(=O)(=O)N1 (stereo unspecified) | inactive | inactive | inactive | inactive | 10.2% | inactive | inactive | inactive | inactive | 
5 | CC/C=C\CCCCO | inactive | inactive | inactive | inactive | 1.83% | inactive | inactive | inactive |  | 
6 | C=C(C)[C@H]1CC=C(C)CC1 | inactive | inactive | inactive | inactive | 0.727% | inactive | inactive | inactive | inactive | 
7 | CN1[C@@H]2CC[C@H]1CC(NC(=O)n1c(=O)[nH]c3ccccc31)C2 (stereo partly specified) | inactive | inactive | inactive | inactive | -2.86% | inactive | inactive | inactive | inactive | 
8 | COc1ccc(NC(C)=O)cc1 | inactive | inactive | inactive | inactive | -7.34% | inactive | inactive | inactive | inactive | 
9 | CC(C)[C@H](N)C(=O)OCCOCn1cnc2c(=O)[nH]c(N)nc21 | inactive | inactive | inactive | inactive | 9.28% | inactive | inactive | inactive | inactive | 
10 | CCCCCCCCCCCCCCC | inactive | inactive | inactive | inactive | 10.7% | inactive | inactive | inactive | inactive | 
11 | CC(C)c1cccc(O)c1 | inactive | inactive | inactive | inactive | 1.56% | inactive | inactive | inactive |  | 
12 | COc1ccc2cc(C=O)ccc2c1 | inactive | inactive | inactive | inactive | 2.85% | inactive | inactive | inactive | inactive | 
13 | COc1cc(C(=O)N2CCOCC2)cc(OC)c1OC | inactive | inactive | inactive | inactive | 11.2% | inactive | inactive | inactive | inactive | 
14 | CC(=O)N[C@@H](CCC(N)=O)C(=O)O | inactive | inactive | inactive | inactive | -1.52% | inactive | inactive | inactive |  | 
15 | O=C1OC(=O)c2cc([N+](=O)[O-])ccc21 | inactive | inactive | inactive | inactive | 13% | inactive | inactive | inactive |  | 
16 | COC(=O)c1ccc(C(=O)OC)c(C(=O)OC)c1 | inactive | inactive | inactive | inactive | 1.35% | inactive | inactive | inactive |  | 
17 | COC(=O)CCCC(=O)O | inactive | inactive | inactive | inactive | 10.9% | inactive | inactive | inactive |  | 
18 | C=CCOc1nc(OCC=C)nc(OCC=C)n1 | inactive | inactive | inactive | inactive | 11.1% | inactive | inactive | inactive |  | 
19 | O=S(=O)(c1cccc2cnccc12)N1CCCNCC1 | inactive | inactive | inactive | inactive | 8.06% | inactive | inactive | inactive | inactive | 
20 | CCCCC=O | inactive | inactive | inactive | inactive | 2.57% | inactive | inactive | inactive |  | 
21 | CC(C)CCCCCCN | inactive | inactive | inactive | inactive | -7.14% | inactive | inactive | inactive |  | 
22 | CCCCCCCCN(C)CCCCCCCC | inactive | inactive | inactive | inactive | 4.39% | inactive | inactive | inactive |  | 
23 | CCC(=O)c1cccc(Cl)c1 | inactive | inactive | inactive | inactive | 3.96% | inactive | inactive | inactive |  | 
24 | OC[C@H]1O[C@@H]2O[C@H]3[C@H](O)[C@@H](O)[C@@H](O[C@H]4[C@H](O)[C@@H](O)[C@@H](O[C@H]5[C@H](O)[C@@H](O)[C@@H](O[C@H]6[C@H](O)[C@@H](O)[C@@H](O[C@H]7[C@H](O)[C@@H](O)[C@@H](O[C@H]8[C@H](O)[C@@H](O)[C@@H](O[C@H]9[C@H](O)[C@@H](O)[C@@H](O[C@H]1[C@H](O)[C@H]2O)O[C@@H]9CO)O[C@@H]8CO)O[C@@H]7CO)O[C@@H]6CO)O[C@@H]5CO)O[C@@H]4CO)O[C@@H]3CO | inactive | inactive | inactive | inactive | 1.22% | inactive | inactive | inactive | inactive | 
25 | NC(=O)c1ncn([C@@H]2O[C@H](CO)[C@@H](O)[C@H]2O)c1N | inactive | inactive | inactive | inactive | -6.56% | inactive | inactive | inactive | inactive | 

Row | Structure (SMILES) | Potency [1] | Potency [2] | Potency [3] | outcome [4] | max response [5] | Potency [6] | Potency [7] | Potency [8] | Potency [9] | Potency [10]
26 | CC(=O)CCc1ccc(O)cc1 | inactive | inactive | inactive | inactive | -1.37% | inactive | inactive | inactive | inactive | 
27 | COC(C(=O)O)c1ccccc1 (stereo unspecified) | inactive | inactive | inactive | inactive | 2.29% | inactive | inactive | inactive |  | 
28 | N#CCN(CC#N)CCN(CC#N)CC#N | inactive | inactive | inactive | inactive | 4.6% | inactive | inactive | inactive | inactive | 
29 | Nc1nc2c(ncn2CCC(CO)CO)c(=O)[nH]1 | inactive | inactive | inactive | inactive | 0.17% | inactive | inactive | inactive | inactive | 
30 | CC(C)=CCC/C(C)=C/C(=O)O | inactive | inactive | inactive | inactive | 0.0826% | inactive | inactive | inactive |  | 
31 | CCCCCCC(CCCCCCCCCCC(=O)OCC(COC(C)=O)OC(C)=O)OC(C)=O (stereo unspecified) | inactive | inactive | inactive | inactive | 14.5% | inactive | inactive | inactive | inactive | 
32 | Nc1ccn(C2CO[C@H](CO)O2)c(=O)n1 (stereo partly specified) | inactive | 15.1 µM (active) | inactive | inactive | -2.21% | 19 µM (active) | 8.49 µM (active) | inactive | 6.74 µM (active) | 
33 | O=C(O)/C=C/c1ccc(/C=C/C(=O)O)cc1 | inactive | inactive | inactive | inactive | 3.8% | inactive | inactive | inactive | inactive | 
34 | CCCCc1ccc2cccc(S(=O)(=O)O)c2c1 | inactive | inactive | inactive | inactive | 3.37% | inactive | inactive | inactive |  | 
35 | CC(C)CCCC(C)NCCC(C)C (stereo unspecified) | inactive | inactive | inactive | inactive | 0.252% | inactive | inactive | inactive | inactive | 
36 | Oc1ccc2c(c1)OC[C@@H](N1CCC(O)(c3ccc(F)cc3)CC1)[C@H]2O | inactive | inactive | inactive | inactive | -13.9% | inactive | inactive | inactive |  | 
37 | C#CC(O)C(CC)CCCC (stereo unspecified) | inactive | inactive | inactive | inactive | 11.7% | inactive | inactive | inactive | inactive | 
38 | OC1OC[C@@H](O)[C@H](O)[C@H]1O (stereo partly specified) | inactive | inactive | inactive | inactive | 0.611% | inactive | inactive | inactive | inactive | inactive
39 | CCCCCC[C@@H](CCC)C(=O)O | inactive | inactive | inactive | inactive | 13.8% | inactive | inactive | inactive | inactive | inactive
40 | CCCC(=O)O[C@]1(C(=O)CCl)[C@@H](C)C[C@H]2[C@@H]3CCC4=CC(=O)C=C[C@]4(C)[C@@]3(F)C(=O)C[C@@]21C | inactive | inactive | inactive | inactive | -19.8% | inactive | inactive | inactive | inactive | inactive
41 | O=C(O)c1ccccc1-c1ccc(C(F)(F)F)cc1 | inactive | inactive | inactive | inactive | 7.22% | inactive | inactive | inactive | inactive | inactive
42 | NS(=O)(=O)c1cc2c(cc1Cl)NC(CSCc1ccccc1)=NS2(=O)=O | inactive | inactive | inactive | inactive | -0.803% | inactive | inactive | inactive | inactive | inactive
43 | CCc1cc(S(=O)(=O)O)c2cc(C(C)C)cccc1-2 | inactive | inactive | inactive | inactive | 7.39% | inactive | inactive | inactive | inactive | inactive
44 | O=C1CC2(CCCC2)CC(=O)N1 | inactive | inactive | inactive | inactive | 3.72% | inactive | inactive | inactive | inactive | inactive
45 | CC(=O)NC(Cc1ccccc1)C(=O)O (stereo unspecified) | inactive | inactive | inactive | inactive | 5.56% | inactive | inactive | inactive | inactive | 
46 | C=CC(=O)OCCCCCC | inactive | inactive | inactive | inactive | -6.6% | inactive | inactive | inactive | inactive | inactive
47 | CCCOCC(C)OCC(C)O (stereo unspecified) | inactive | inactive | inactive | inactive | 5.98% | inactive | inactive | inactive | inactive | inactive
48 | CC(C)(C)N(CCO)CCO | inactive | inactive | inactive | inactive | 0.933% | inactive | inactive | inactive | inactive | inactive
49 | C[C@H]1O[C@@H](n2cc(F)c(=O)[nH]c2=O)[C@H](O)[C@@H]1O | inactive | inactive | inactive | inactive | 0.654% | inactive | inactive | inactive | inactive | inactive
